From PubChem BioAssay (EPA / NIEHS)
Calls of active or inactive are those of the source. The calls were made as follows: active = hit-call score of the fitted dose curve at least 0.9, where 1 is the maximum; inactive = score below 0.9.

Assays:
[1] = read-out: Thrombomodulin, THBD (gene 7056); assay: BSK_CASM3C_Thrombomodulin: BioMAP Diversity Plus: CASM3C Assay for Thrombomodulin Biomarker Activity (AID 2283051); settings: primary human coronary artery smooth muscle cells; actives raise or lower the signal;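 also: thrombomodulin protein level measured by ELISA 24 h after dosing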
[2] = read-out: Tissue Factor, F3 (gene 2152); assay: BSK_CASM3C_TissueFactor: BioMAP Diversity Plus: CASM3C Assay for Tissue Factor Biomarker Activity (AID 2283052); settings: primary human coronary artery smooth muscle cells; actives raise or lower the signal;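 also: cell surface tissue factor protein level read by ELISA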
[3] = read-out: Interferon-gamma inducible Protein 10 (IP10), CXCL10 (gene 3627); assay: BSK_hDFCGF_IP10: BioMAP Diversity Plus: hDFCGF Assay for Interferon-gamma inducible Protein 10 (IP10) Biomarker Activity (AID 2283053); settings: primary human foreskin fibroblasts; actives raise or lower the signal
In short: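 IP-10 levels, quantified by ELISA, are taken from human foreskin fibroblast cultures 24 h after chemical treatment, with DMSO serving as negative control and baseline for bidirectional analysis.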

[4] = read-out: Urokinase-type plasminogen activator receptor (uPAR), PLAUR (gene 5329); assay: BSK_CASM3C_uPAR: BioMAP Diversity Plus: CASM3C Assay for Urokinase-type plasminogen activator receptor (uPAR) Biomarker Activity (AID 2283054); settings: primary human coronary artery smooth muscle cells; actives raise or lower the signal;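 also: cell-surface uPAR protein level quantified by ELISA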
[5] = read-out: Vascular cell adhesion molecule 1 (VCAM1), VCAM1 (gene 7412); assay: BSK_CASM3C_VCAM1: BioMAP Diversity Plus: CASM3C Assay for Vascular cell adhesion molecule 1 (VCAM1) Biomarker Activity (AID 2283055); settings: primary human coronary artery smooth muscle cells; actives raise or lower the signal;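 also: VCAM-1 protein level quantified by ELISA on the cells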
[6] = read-out: Collagen III, COL3A1 (gene 1281); assay: BSK_hDFCGF_CollagenIII: BioMAP Diversity Plus: hDFCGF Assay for Collagen III Biomarker Activity (AID 2283056); settings: primary human foreskin fibroblasts; actives raise or lower the signal
In short: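 ELISA read-out of collagen III from human skin fibroblast cultures sampled 24 h post-dosing. Values were derived by bidirectional fitting relative to the DMSO vehicle control.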

[7] = read-out: Epidermal growth factor receptor (EGFR), EGFR (gene 1956); assay: BSK_hDFCGF_EGFR: BioMAP Diversity Plus: hDFCGF Assay for Epidermal growth factor receptor (EGFR) Biomarker Activity (AID 2283057); settings: primary human foreskin fibroblasts; actives raise or lower the signal
In short: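 Measured by ELISA: EGFR levels on primary human foreskin fibroblasts 24 h after chemical treatment, analysed relative to DMSO with bidirectional fitting.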

[8] = read-out: Interleukin-8 (IL8), CXCL8 (gene 3576); assay: BSK_hDFCGF_IL8: BioMAP Diversity Plus: hDFCGF Assay for Interleukin-8 (IL8) Biomarker Activity (AID 2283058); settings: primary human foreskin fibroblasts; actives raise or lower the signal
In short: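 Cells used are human skin primary fibroblasts. Chemical is added, cultures run 24 h, then IL-8 is quantified by ELISA, and gain or loss versus DMSO control is fitted in both directions.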

[9] = BSK_hDFCGF_Proliferation: Cell Proliferation Assessment in the BioMAP Diversity Plus: hDFCGF Assay (AID 2283059); settings: primary human foreskin fibroblasts;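 also: curves fitted for both rise and fall of signal versus DMSO baseline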
In short: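 Total protein read at 560 nm after 0.1% SRB staining of TCA-fixed human skin fibroblasts, […]. Activity is fitted in both directions relative to DMSO as baseline.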

[10] = read-out: Macrophage colony-stimulating factor (MCSF), CSF1 (gene 1435); assay: BSK_hDFCGF_MCSF: BioMAP Diversity Plus: hDFCGF Assay for Macrophage colony-stimulating factor (MCSF) Biomarker Activity (AID 2283060); settings: primary human foreskin fibroblasts; actives raise or lower the signal
In short: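 Primary human foreskin fibroblasts dosed with chemical; 24 h later, M-CSF quantified by ELISA; curves fitted in both directions vs DMSO negative control.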

[11] = BSK_hDFCGF_SRB: Viability Assessment in the BioMAP Diversity Plus: hDFCGF Assay (AID 2283061); settings: primary human foreskin fibroblasts;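 also: cells exposed to compound for 24 h before the read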
In short: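 Readout is SRB absorbance at 560 nm, reflecting total protein in parallel cultures of human foreskin fibroblasts harvested 24 h after chemical dosing. Activity was fitted bidirectionally relative to DMSO.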

[12] = read-out: TIMP metallopeptidase inhibitor 1 (TIMP1), TIMP1 (gene 7076); assay: BSK_hDFCGF_TIMP1: BioMAP Diversity Plus: hDFCGF Assay for TIMP metallopeptidase inhibitor 1 (TIMP1) Biomarker Activity (AID 2283062); settings: primary human foreskin fibroblasts; actives raise or lower the signal
In short: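 Human skin fibroblasts (primary), hDFCGF system; compound exposure 24 h; TIMP-1 by ELISA; bidirectional fit vs DMSO negative control; overt cytotoxicity by SRB in parallel wells.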

[13] = read-out: Monokine induced gamma interferon (MIG), CXCL9 (gene 4283); assay: BSK_hDFCGF_MIG: BioMAP Diversity Plus: hDFCGF Assay for Monokine induced gamma interferon (MIG) Biomarker Activity (AID 2283063); settings: primary human foreskin fibroblasts; actives raise or lower the signal
In short: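 Chemicals were added to primary human foreskin fibroblast cultures, which were sampled 24 h later. MIG levels were then quantified by ELISA and responses fitted in both directions relative to DMSO.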

[14] = read-out: Matrix Metallopeptidase 1 (MMP1), MMP1 (gene 4312); assay: BSK_hDFCGF_MMP1: BioMAP Diversity Plus: hDFCGF Assay for Matrix Metallopeptidase 1 (MMP1) Biomarker Activity (AID 2283064); settings: primary human foreskin fibroblasts; actives raise or lower the signal
In short: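 hDFCGF primary fibroblasts (human foreskin); chemical added; 24 h; MMP1 by ELISA; bidirectional fit vs DMSO.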

[15] = read-out: Vascular cell adhesion molecule 1 (VCAM1), VCAM1 (gene 7412); assay: BSK_hDFCGF_VCAM1: BioMAP Diversity Plus: hDFCGF Assay for Vascular cell adhesion molecule 1 (VCAM1) Biomarker Activity (AID 2283065); settings: primary human foreskin fibroblasts; actives raise or lower the signal;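 as to AC50: VCAM-1 protein level quantified by ELISA after 24 h chemical exposure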
In short: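 Human foreskin fibroblast primary cells, chemical exposure 24 h; VCAM-1 by ELISA; bidirectional fit, DMSO = negative control/baseline.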

[16] = read-out: Plasminogen activator inhibitor-1 (PAI1), SERPINE1 (gene 5054); assay: BSK_hDFCGF_PAI1: BioMAP Diversity Plus: hDFCGF Assay for Plasminogen activator inhibitor-1 (PAI1) Biomarker Activity (AID 2283066); settings: primary human foreskin fibroblasts; actives raise or lower the signal
In short: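 PAI-1 levels, determined by ELISA, served as the endpoint in human foreskin fibroblast cultures exposed to compound for 24 h, with DMSO as baseline.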

[17] = read-out: Intercellular Adhesion Molecule 1 (ICAM1), ICAM1 (gene 3383); assay: BSK_KF3CT_ICAM1: BioMAP Diversity Plus: KF3CT Assay for Intercellular Adhesion Molecule 1 (ICAM1) Biomarker Activity (AID 2283067); settings: primary human keratinocytes with fibroblasts; actives raise or lower the signal
In short: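 ICAM-1 levels are measured by ELISA 24 h after dosing a primary human co-culture of keratinocytes and foreskin fibroblasts. Activity in either direction is fitted relative to DMSO vehicle.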

[18] = read-out: Interferon-gamma inducible Protein 10 (IP10), CXCL10 (gene 3627); assay: BSK_KF3CT_IP10: BioMAP Diversity Plus: KF3CT Assay for Interferon-gamma inducible Protein 10 (IP10) Biomarker Activity (AID 2283068); settings: primary human keratinocytes with fibroblasts; actives raise or lower the signal
In short: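 Human keratinocyte plus foreskin fibroblast primary co-culture exposed to test chemical for 24 h; IP-10 measured by ELISA. Concentration-response fitted bidirectionally against DMSO control as baseline.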

[19] = BSK_KF3CT_SRB: Viability Assessment in the BioMAP Diversity Plus: KF3CT Assay (AID 2283069); settings: primary human keratinocytes with fibroblasts;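 also: total protein by sulforhodamine B staining as a cytotoxicity measure; read 24 h after compound addition; fitted for both signal gain and loss against DMSO baseline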
In short: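 Keratinocytes co-cultured with foreskin fibroblasts (human primary); chemical added, 24 h; fix 10% TCA, stain 0.1% SRB, A560. Bidirectional fit vs DMSO.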

[20] = read-out: Interleukin-1 alpha (IL1a), IL1A (gene 3552); assay: BSK_KF3CT_IL1a: BioMAP Diversity Plus: KF3CT Assay for Interleukin-1 alpha (IL1a) Biomarker Activity (AID 2283070); settings: primary human keratinocytes with fibroblasts; actives raise or lower the signal
In short: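 Chemicals were dosed onto co-cultured human keratinocytes and foreskin fibroblasts, IL-1a was quantified by ELISA at 24 h, and activity was fitted in both directions relative to DMSO controls.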

Measured: AC50

CC(=NC#N)N(C)Cc1ccc(Cl)nc1
inactive: all assays above

CCCSP(=O)(OCC)Oc1ccc(Br)cc1Cl (stereo not drawn)
active: [1] 11.5 µM | [3] 20 µM | [6] 20 µM | [9] 31.7 µM | [10] 17.4 µM | [15] 27.7 µM | [19] 22.7 µM
inactive: all other assays above

C[Si](Cn1cncn1)(c1ccc(F)cc1)c1ccc(F)cc1
active: [1] 7.8 µM
inactive: all other assays above

N#CSCSC#N
active: [1] 31.3 µM | [3] 1.09 µM | [4] 30.6 µM | [5] 19.3 µM | [6] 2.52 µM | [7] 1.68 µM | [8] 3.03 µM | [9] 0.225 µM | [10] 1.93 µM | [11] 0.66 µM | [13] 1.78 µM | [14] 3.17 µM | [15] 1.71 µM | [16] 2.32 µM | [17] 5.57 µM | [18] 8.38 µM | [19] 4.78 µM | [20] 8.09 µM
inactive: [2] | [12]

CCOP(=S)(OCC)Oc1cc(C)nc(C(C)C)n1
inactive: all assays above

CCOP(=S)(OCC)SCCSCC
active: [15] 36.9 µM | [18] 37 µM
not listed: [3] | [14]
inactive: all other assays above
